Screen size: about 5,500 compounds; about 2,000 (36%) were called active. Not shown: some 18% with an inconclusive outcome. Rule as the data show it: active = normalized growth mostly below about 0.91 (no sharp cut-off); inconclusive = no clear call, values can overlap the other calls; inactive = mostly above about 0.92. The list shows a part of the results.
Assay: chemical genetic growth profiling, strain panel (AID 1159580);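 also: tested at 20 µM; growth read once vehicle control cultures reached saturation at 30 °C; 1 = growth at the plate median or of vehicle wells; lower values mean less growth of the strain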
Conditions: growth OD

Measured: normalized growth

CC(=O)NO
inactive: S. cerevisiae deletion strains, locus YJL187C, strain SWE1, hits give low values 0.992 | S. cerevisiae deletion strains, locus YJR043C, strain POL32, hits give low values 1.07 | S. cerevisiae deletion strains, locus YJR066W, strain TOR1, hits give low values 0.993 | S. cerevisiae deletion strains, locus YKL009W, strain mrt4, hits give low values 0.989 | S. cerevisiae deletion strains, locus YKL068W, hits give low values 0.995 | S. cerevisiae deletion strains, locus YKL085W, strain MDH1 (second series), hits give low values 0.994 | S. cerevisiae deletion strains, locus YKL085W, strain MDH1, hits give low values 0.994 | S. cerevisiae deletion strains, locus YKL160W, strain elf1, hits give low values 0.961 | S. cerevisiae deletion strains, locus YKL190W, strain CNB1, hits give low values 1 | S. cerevisiae deletion strains, locus YKR001C, strain vps1, hits give low values 1.02 | S. cerevisiae deletion strains, locus YKR026C, strain gcn3, hits give low values 0.98 | S. cerevisiae deletion strains, locus YKR091W, strain srl3, hits give low values 0.985 | S. cerevisiae deletion strains, locus YLL001W, strain dnm1, hits give low values 0.922 | S. cerevisiae deletion strains, locus YLL026W, hits give low values 0.988 | S. cerevisiae deletion strains, locus YLL041C, strain sdh2, hits give low values 0.988 | S. cerevisiae deletion strains, locus YLR027C, strain aat2, hits give low values 0.981 | S. cerevisiae deletion strains, locus YLR039C, strain RIC1, hits give low values 0.711 | S. cerevisiae deletion strains, locus YLR058C, strain SHM2, hits give low values 0.988 | S. cerevisiae deletion strains, locus YLR102C, strain apc9, hits give low values 0.996 | S. cerevisiae deletion strains, locus YLR113W, strain HOG1, hits give low values 0.973 | S. cerevisiae deletion strains, locus YLR221C, strain rsa3, hits give low values 0.922 | S. cerevisiae deletion strains, locus YLR258W, strain gsy2, hits give low values 0.964 | S. cerevisiae deletion strains, locus YLR262C, strain YPT6 (second series), hits give low values 0.986 | S. cerevisiae deletion strains, locus YLR262C, strain YPT6, hits give low values 0.746 | S. cerevisiae deletion strains, locus YLR268W, strain sec22, hits give low values 0.965 | S. cerevisiae deletion strains, locus YLR320W, strain mms22, hits give low values 0.892 | S. cerevisiae deletion strains, locus YLR330W, strain CHS5, hits give low values 0.996 | S. cerevisiae deletion strains, locus YLR342W, strain FKS1 (second series), hits give low values 0.901 | S. cerevisiae deletion strains, locus YLR342W, strain FKS1, hits give low values 0.98 | S. cerevisiae deletion strains, locus YLR357W, strain rsc2, hits give low values 0.971 | S. cerevisiae deletion strains, locus YLR370C, strain arc18, hits give low values 0.949 | S. cerevisiae deletion strains, locus YLR371W, strain rom2, hits give low values 0.987 | S. cerevisiae deletion strains, locus YLR384C, strain iki3, hits give low values 0.983 | S. cerevisiae deletion strains, locus YLR418C, strain cdc73, hits give low values 0.851 | S. cerevisiae deletion strains, locus YML016C, strain PPZ1, hits give low values 0.993 | S. cerevisiae deletion strains, locus YML032C, strain rad52, hits give low values 0.951 | S. cerevisiae deletion strains, locus YML120C, strain ndi1, hits give low values 0.948 | S. cerevisiae deletion strains, locus YML124C, strain tub3, hits give low values 0.995 | S. cerevisiae deletion strains, locus YMR058W, strain fet3, hits give low values 0.988 | S. cerevisiae deletion strains, locus YMR078C, strain ctf18, hits give low values 0.991 | S. cerevisiae deletion strains, locus YMR125W, strain sto1, hits give low values 0.963 | S. cerevisiae deletion strains, locus YMR129W, hits give low values 0.99 | S. cerevisiae deletion strains, locus YMR205C, strain PFK2, hits give low values 0.951 | S. cerevisiae deletion strains, locus YMR223W, strain ubp8, hits give low values 0.968 | S. cerevisiae deletion strains, locus YMR231W, strain pep5, hits give low values 0.987 | S. cerevisiae deletion strains, locus YMR307W, strain GAS1, hits give low values 1.17 | S. cerevisiae deletion strains, locus YNL067W, strain RPL9B, hits give low values 0.949 | S. cerevisiae deletion strains, locus YNL071W, strain lat1, hits give low values 0.976 | S. cerevisiae deletion strains, locus YNL183C, strain NPR1, hits give low values 0.968 | S. cerevisiae deletion strains, locus YNL209W, strain ssb2, hits give low values 0.985 | S. cerevisiae deletion strains, locus YNL233W, strain BNI4, hits give low values 0.939 | S. cerevisiae deletion strains, locus YNL248C, strain rpa49, hits give low values 0.956 | S. cerevisiae deletion strains, locus YNL250W, strain rad50, hits give low values 0.976 | S. cerevisiae deletion strains, locus YNL271C, strain bni1, hits give low values 0.984 | S. cerevisiae deletion strains, locus YNL298W, strain CLA4, hits give low values 0.993 | S. cerevisiae deletion strains, locus YNL307C, strain MCK1, hits give low values 0.978 | S. cerevisiae deletion strains, locus YNL322C, strain KRE1 (second series), hits give low values 0.957 | S. cerevisiae deletion strains, locus YNR049C, strain mso1, hits give low values 0.977 | S. cerevisiae deletion strains, locus YNR052C, strain pop2, hits give low values 0.97 | S. cerevisiae deletion strains, locus YOL012C, strain htz1 0.899 | S. cerevisiae deletion strains, locus YOL147C, strain pex11, hits give low values 0.992 | S. cerevisiae deletion strains, locus YOR001W, strain rrp6, hits give low values 1.01 | S. cerevisiae deletion strains, locus YOR061W, strain CKA2, hits give low values 1 | S. cerevisiae deletion strains, locus YOR069W, strain VPS5, hits give low values 1.01 | S. cerevisiae deletion strains, locus YOR070C, strain gyp1, hits give low values 0.979 | S. cerevisiae deletion strains, locus YOR080W, strain dia2, hits give low values 0.977 | S. cerevisiae deletion strains, locus YOR083W, strain WHI5, hits give low values 0.962 | S. cerevisiae deletion strains, locus YOR106W, strain vam3, hits give low values 0.975 | S. cerevisiae deletion strains, locus YOR136W, strain idh2, hits give low values 0.989 | S. cerevisiae deletion strains, locus YOR144C, strain elg1, hits give low values 0.996 | S. cerevisiae deletion strains, locus YOR184W, strain ser1, hits give low values 0.974 | S. cerevisiae deletion strains, locus YOR231W, strain MKK1, hits give low values 0.992 | S. cerevisiae deletion strains, locus YOR265W, strain rbl2, hits give low values 0.986 | S. cerevisiae deletion strains, locus YOR270C, strain vph1, hits give low values 0.944 | S. cerevisiae deletion strains, locus YOR290C, strain snf2, hits give low values 0.948 | S. cerevisiae deletion strains, locus YOR316C, strain cot1, hits give low values 0.996 | S. cerevisiae deletion strains, locus YPL051W, strain arl3, hits give low values 0.985 | S. cerevisiae deletion strains, locus YPL078C, strain atp4, hits give low values 0.97 | S. cerevisiae deletion strains, locus YPL106C, strain sse1, hits give low values 0.969 | S. cerevisiae deletion strains, locus YPL240C, strain hsp82, hits give low values 0.983 | S. cerevisiae deletion strains, locus YPL256C, strain CLN2, hits give low values 0.994 | S. cerevisiae deletion strains, locus YPR119W, strain clb2, hits give low values 1 | S. cerevisiae deletion strains, locus YPR141C, strain kar3, hits give low values 1 | S. cerevisiae deletion strains, locus YPR163C, strain tif3, hits give low values 0.984 | S. cerevisiae deletion strains, locus YPR167C, strain met16, hits give low values 0.983 | S. cerevisiae deletion strains, strain wtn01, hits give low values 0.969 | S. cerevisiae strains, strain wild type, hits give low values 0.981
